For part of these data: Measured potencies and affinities stand elsewhere.
What was measured:
[1] = test system: Staphylococcus aureus; test: Antibacterial activity against Staphylococcus aureus MRSA ATCC 43300 (CO-ADD:GP_020); MIC in CAMBH media using NBS plates, by Resazurin F(560/590); assay type: functional; settings: Concentration 20 uM, ASSAY_TEST Inhibition of Bacterial Growth, detection method Resazurin, Fluorescence (ex560/em590), MEDIA CAMHB, plate type 384well, CORNING #3640, time 18 hr
[2] = test system: Acinetobacter baumannii; test: Antibacterial activity against Acinetobacter baumannii ATCC 19606 (CO-ADD:GN_034); MIC in CAMBH media using NBS plates, by Resazurin F(560/590); assay type: functional; settings: Concentration 20 uM, ASSAY_TEST Inhibition of Bacterial Growth, detection method Resazurin, Fluorescence (ex560/em590), MEDIA CAMHB, plate type 384well, CORNING #3640, time 18 hr
[3] = test system: Escherichia coli; test: Antibacterial activity against Escherichia coli ATCC 25922 (CO-ADD:GN_001); MIC in CAMBH media using NBS plates, by Resazurin F(560/590); assay type: functional; settings: Concentration 20 uM, ASSAY_TEST Inhibition of Bacterial Growth, detection method Resazurin, Fluorescence (ex560/em590), MEDIA CAMHB, plate type 384well, CORNING #3640, time 18 hr
[4] = test system: Klebsiella pneumoniae; settings: Concentration 20 uM; ASSAY_TEST Inhibition of Bacterial Growth; detection method Absorption (OD600); MEDIA CAMHB; plate type 384well; NBS; CORNING #3640; time 18 hr
[5] = test system: Candida albicans; settings: 20 µM
[6] = test system: Cryptococcus neoformans; settings: Concentration 20 uM; ASSAY_TEST Inhibition of Fungal Growth; detection method Resazurin; Absorption (OD600-OD570); plate type 384well; NBS; CORNING #3640

| Compound | Inhibition [1] [%] | Inhibition [2] [%] | Inhibition [3] [%] | Inhibition [4] [%] | Inhibition [5] [%] | Inhibition [6] [%] |
| --- | --- | --- | --- | --- | --- | --- |
| CC1=CN2C(c3cccc([N+](=O)[O-])c3)=NON(c3ccc(C)cn3)C2C=C1 (stereo unspecified) | 16.79 | -11.84 | 19.37 | 7.72 | 17.2 | 0.26 |
| c1ccc2c(c1)nnn2-c1ccncc1 | -3.68 | -2.01 | -7.33 | 4.04 | 1.59 | -7.26 |
| CSc1cccc(NC(=O)OC2CCCCCCCCCCC2)c1 | 23.58 | 6.29 | 14.03 | 20.05 | 2.81 | -2.07 |
| O=C(Nc1csnn1)c1csnn1 | -7.63 | -6.51 | -0.35 | -1.22 | 2.96 | 1.57 |
| Oc1ccc2c(ccc3[nH]cnc32)c1 | 7.97 | -12.34 | 17.76 | 18.56 | -0.43 | -9.86 |
| CCOC(=O)Cc1cnc(S)nc1O | 9.6 | -11.54 | 7.99 | 8.74 | 1.43 | -1.74 |
| COc1ccc(NC2=CC(=S)NC(C)(C)C2)cc1 | 11.18 | -15.84 | 12.98 | 4.99 | 2.09 | -8.08 |
| CSc1cccc(NC(=O)N2CCN(C)CC2)c1 | 0.63 | -10.8 | 6.03 | 6.8 | 3.78 | -18.46 |
| CC(=O)NCCCOc1ccc([N+](=O)[O-])cc1Cl | 3.67 | -1.89 | 11.85 | 3.56 | 0.9 | -4.3 |
| CCOC(=O)/C=C/c1ccc(C(=O)OCC)[nH]1 | 42.73 | 10.2 | 20.38 | 8.24 | 7.12 | 8.93 |
| CC1=CC(=C2C=CC(=O)C=C2)C=C(C)N1C | 0.37 | -6.52 | 4.86 | -4.58 | 4.83 | -12.1 |
| C=CCNC(=S)NCC=C | 10.5 | -8.96 | 3.32 | 27.24 | 1.09 | 2.25 |
| COc1cc(NC(=O)CCl)ccc(=O)c1 | -5.48 | 6.09 | 9.48 | 4.54 | 1.92 | -8.46 |
| CCCCN1CCN=C1S | 9.78 | -11.78 | 10.98 | 14.43 | -2.77 | -2.57 |
| CC(C)NC(=O)Nc1cccc(Cl)c1 | 12.4 | 7.15 | 6.41 | 8.52 | -1.88 | -9.01 |
| Nc1ccc(N/C(S)=N/c2ccccc2)cc1 | 15.05 | 4.29 | 7.29 | 5.43 | 1.8 | -4.63 |
| Nn1c(Cc2ccccc2)nnc1Cc1ccccc1 | 7.31 | 16.12 | -0.96 | 11.84 | 2.51 | -5.12 |
| CN1CCC(n2[nH]c(-c3ccccc3)c(Cc3ccccc3)c2=O)CC1 [BENZPIPERYLON] | 11.83 | -21.66 | 9.93 | 7.59 | -2.02 | -11.9 |
| CCOC(=O)C(C#N)C(=N)C1C(=O)OC2CCCCC21 (stereo unspecified) | 5.44 | -19.8 | 15.65 | 4.77 | -2.13 | -12.86 |
| Cc1cc(S)nc(S)n1 | 19.64 | -5.84 | 8.34 | 8.54 | -0.64 | -0.35 |
| O=C(Nc1ccc(F)cc1)OCCOc1ccc([N+](=O)[O-])cc1 | 6.26 | 5.22 | -7.06 | 8.41 | 4.71 | -9.23 |
| Cc1cccnc1NC(=O)c1csnn1 | 5.73 | -12.69 | 4.7 | 9.01 | -1.09 | -4.1 |
| O=C(O)C(Cc1ccccc1N(CCO)CCO)N1C(=O)c2ccccc2C1=O (stereo unspecified) | 11.82 | 6.12 | 3.59 | 11.57 | 0.11 | -6.78 |
| Cc1ccc(Cl)cc1NC(=O)c1cc2ccccc2cc1O | 5.29 | -8.92 | 15.86 | 12.1 | 4.11 | -7.39 |
| Cc1cc(N2CCN(C)CC2)n2nc(-c3ccc(Cl)cc3)nc2n1 | 10.15 | 8.53 | 12.12 | 20.83 | 5.91 | -6.75 |
| Nc1nc(SCc2ccccc2)sc1C(=O)N1CCCCC1 | 18.6 | 4.73 | 3.88 | 21.18 | 8.19 | -7.01 |

| Compound | Inhibition [1] [%] | Inhibition [2] [%] | Inhibition [3] [%] | Inhibition [4] [%] | Inhibition [5] [%] | Inhibition [6] [%] |
| --- | --- | --- | --- | --- | --- | --- |
| CCCOc1ccc(-c2nc(-c3ccc([N+](=O)[O-])cc3)cs2)cc1 | 9.47 | 16.16 | 3.67 | 10.79 | 5.94 | -3.16 |
| N=C1OC(c2ccccc2)C(O)=C1O (stereo unspecified) | 0.33 | -10.5 | 6.34 | 8.48 | 7.04 | -2.61 |
| CSc1nc2cc(S(=O)(=O)N3CCCCC3)ccc2s1 | 2.12 | 9.92 | -7.83 | 10.24 | 7.84 | 2.72 |
| Cc1ccc(NC(=O)Nc2cccnc2)cc1NC(=O)Nc1cccnc1 | 4.86 | 3.3 | 5.1 | 8.48 | -3.78 | -10.14 |
| CC(C)(C)NC(=O)c1ccc(C(=O)NC(C)(C)C)cc1 | -9.07 | -9.96 | 2.15 | 15.3 | 8.15 | -7.37 |
| CC1=NCC(C)c2ccccc21 (stereo unspecified) | 18.64 | -4.26 | 9.51 | 8.39 | -2.04 | -2.64 |
| CC(=O)OCc1cc(-c2nc3ccccc3nc2O)nn1-c1ccc(Cl)cc1 | 8.25 | 12.91 | -18.97 | 4.82 | 4.91 | 44.96 |
| NC(=O)Nc1ccc(Nc2ccccc2)cc1 | 15.79 | -8.02 | 5.39 | 5.31 | 0.18 | -3.95 |
| O=c1[nH]cc(Cl)cc1Cl | 16.39 | -19.78 | 16.35 | 10.84 | -0.92 | 0.46 |
| N#CC1C=Cc2c(ccc3ccccc23)N1C(=O)c1ccccc1 (stereo unspecified) | 29.76 | -9.2 | 7.35 | 24.48 | 11.9 | 2.44 |
| O=c1cc(-c2ccccc2)oc2ccc(O)cc12 [6-HYDROXYFLAVONE] | -4.33 | -2.45 | -5.6 | 8.45 | 7.78 | -10.88 |
| Cc1ccc(S(=O)(=O)NNC(=O)C23CCC(CC2)C3)cc1 | -6.52 | 6.35 | 7.26 | 14.92 | 4.46 | -6.05 |
| Cn1nc(N)c2ncc(C(Cl)(Cl)Cl)nc21 | -7.62 | -8.78 | 5.5 | 9.07 | 10.5 | -10.84 |
| O=c1[nH]c(=S)c2nc(S)n(-c3ccccc3)c2[nH]1 | 13.04 | 12.41 | 5.84 | 9.43 | 0.52 | -6.47 |
| Cc1ccc(Cl)cc1NC(=O)N(C)CCO | -6.32 | 12.85 | -9.79 | 13.54 | 6.98 | -5.5 |
| O=C1c2cccc(Oc3ccccc3)c2C(=O)c2cccc(Oc3ccccc3)c21 | 12.36 | 6.18 | -1.53 | 10.6 | 2.19 | -5.27 |
| COc1c(O)ccc2c1CN1CCc3cc4c(cc3C1C2)OCO4 (stereo unspecified) | 12.64 | 10.47 | 3.09 | 10.21 | -2.64 | -12.68 |
| O=C(O)c1cncc(Br)c1 | 13.85 | -13.95 | 3.81 | 4.04 | 6.23 | -7.23 |
| O=C(C=C=Nc1ccccc1)C(=O)N=C=Cc1ccccc1 | 7.34 | 5.35 | 5.03 | 25.39 | 6.53 | 5.95 |
| O=C(O)CCc1cccnc1 | 18.41 | -3.93 | 16.49 | 14.5 | 1.32 | -2.51 |
| O=C(Nc1cccc(-c2ccccc2)c1)N1CCN(C(=O)Nc2cccc(-c3ccccc3)c2)CC1 | 26.71 | -7.47 | 7.55 | 6.58 | -1.22 | -2.57 |
| CC1(C)c2ccccc2-c2nc3ccccc3cc2C1O (stereo unspecified) | 15.31 | 7.67 | -1.43 | 14.38 | 9.47 | -10.94 |
| O=P(O)(O)c1cc(-c2ccccc2)oc1-c1ccccc1 | -4.92 | 9.92 | 13.72 | 15.02 | 5.26 | -17.53 |
| CC1=NC(C)(C)CC2CCC(O)C12 (stereo unspecified) | 15.01 | -5.87 | 9.74 | 11.22 | 1.52 | -2.24 |
| O=C(O)CSc1nc2ccccc2s1 | 14.28 | -9.51 | 3.19 | 0.1 | 13.9 | -12.74 |
